Rows were chosen to be rich in hits. Some 9.2% of all compounds tested hit in one or more screens of this group.
SMN2 splice enh: qHTS Assay for Enhancers of SMN2 Splice Variant Expression. 210,000 tested, 2.8% active. AID 1458, 2008. Potency, µM (top dose mostly 46.1 µM), for inactives: at the highest dose activity change, positive = activation, usual class: activators. HEK293 SMN2-luciferase splicing reporter, luminescence, 30-36 h; note: % of control where 0% means no effect; nearly all actives have a fitted effect of over 55% in size
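HEK293 cells carry an SMN2 […]–luciferase reporter in which exon 7 inclusion puts luciferase in frame. Cells were plated 10-12 h before compound addition, then incubated 30-36 h at 37C. ONE-Glo luminescence was read; sodium butyrate at 4.5 mM final served as control.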
ELG1 genotox: qHTS screen for small molecules that induce genotoxicity in human embryonic kidney (HEK293T) cells expressing luciferase-tagged ELG1 | HEK293T ELG1-luciferase reporter, luminescence, 16 h | Potency, µM (top dose mostly 46 µM), without a hit: at the top dose activity change, positive = activation, actives largely listed as activators | 330,000 tested, 1.3% active | AID 504466, 2011; note: % of control where 0% means no effect; nearly all actives have a fitted effect of over 60% in size
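Cells (2,000/well) expressing the ELG1-luciferase fusion are dosed by pin tool and kept 16 hr at 37 °C, 5% CO2. Signal comes from ONE-Glo luciferase reagent after 30 min at room temperature.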
NPC1 prom act: qHTS Assay for NPC1 Promoter Activators; Potency, µM (series often up to 9.22 µM), for the others: top-dose activation, most hits filed as activators; 320,000 tested, 2.4% active; AID 485313, 2010; Huh7 NPC1 promoter luciferase reporter, 24 h; note: % of control where 0% means no effect; nearly all actives have a fitted effect of over 60% in size
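Cells: Huh7 expressing luciferase under the NPC1 promoter, 1500/well. Seeded 2 h, compound added, incubated 24 h at 37 °C. Luciferase reagent, 10 min ambient, then luminescence.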
ELG1 DNA repair: qHTS screen for small molecules that inhibit ELG1-dependent DNA repair in human embryonic kidney (HEK293T) cells expressing luciferase-tagged ELG1 | 330,000 tested, 2.3% active | Potency, µM (doses to about 46.1 µM), without a hit: at the highest dose activity change, negative = inhibition, most hits filed as inhibitors | HEK293T ELG1-luciferase reporter, luminescence, 16 h; DNA damage induced by 5-fluorouridine | AID 504467, 2011; note: % is set by controls: 0 for no effect and ±100 for the full control effect; nearly all actives have a fitted effect of over 55% in size
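Quantitative HTS, concentration-response format. 2,000 cells/well co-treated with 5-fluorouridine and compound, 16 hr in 5% CO2 at 37 °C; ONE-Glo luminescence read after 30 min.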
FLuc counter: qHTS profiling assay for firefly luciferase inhibitor/activator using purifed enzyme and Km concentrations of substrates (counterscreen for miR-21 project). purified FLuc, Km substrates, luminescence inhibition. Potency, µM (series often up to 57.5 µM), for the others: at the highest dose activity change, negative = inhibition, most hits filed as inhibitors. 360,000 tested, 6.9% active. AID 588342, 2011;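 note: plate controls were vehicle for no effect and reference inhibitor for full effect; nearly all actives have a fitted effect of over 55% in size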
Target sequence (P08659 whole entry, looked up): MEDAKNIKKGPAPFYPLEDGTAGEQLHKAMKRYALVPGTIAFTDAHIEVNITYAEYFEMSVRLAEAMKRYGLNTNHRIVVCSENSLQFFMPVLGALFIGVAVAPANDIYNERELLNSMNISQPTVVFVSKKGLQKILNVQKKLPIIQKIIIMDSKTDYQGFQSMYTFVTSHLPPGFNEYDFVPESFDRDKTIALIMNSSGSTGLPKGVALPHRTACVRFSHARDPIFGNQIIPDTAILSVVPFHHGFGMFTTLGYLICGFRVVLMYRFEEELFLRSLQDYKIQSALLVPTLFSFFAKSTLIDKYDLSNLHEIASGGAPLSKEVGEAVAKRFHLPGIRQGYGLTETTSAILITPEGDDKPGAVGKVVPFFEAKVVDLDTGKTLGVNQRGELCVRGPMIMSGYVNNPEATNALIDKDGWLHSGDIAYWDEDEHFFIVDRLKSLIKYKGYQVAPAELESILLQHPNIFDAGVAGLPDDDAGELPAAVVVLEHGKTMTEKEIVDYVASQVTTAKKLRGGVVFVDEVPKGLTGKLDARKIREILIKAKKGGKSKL
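Purified P. pyralis luciferase, 10 nM final, with Km-level 10 uM D-luciferin and 10 uM ATP in 50 mM Tris acetate pH 7.5, 10 mM Mg acetate, 0.01% Tween-20, 0.05% BSA; 6-point qHTS titration about 60 µM downward; luminescence read.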
Rab9 prom act: qHTS Assay for Rab9 Promoter Activators. Huh7 Rab9 promoter-luciferase reporter, luminescence, 24 h. Potency, µM (top dose mostly 9.22 µM), for inactives: top-dose activation, negative = inhibition, hits mostly activators. 320,000 tested, 2.8% active. AID 485297, 2010; note: % of control where 0% means no effect; nearly all actives have a fitted effect of over 60% in size
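Measured in stably transfected Huh7 cells bearing a Rab9 promoter–luciferase construct: 24 h compound treatment at 37 °C, followed by luminescence detection.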
The depositor's hits bear a star; u = inconclusive; x = not tested or not shown; [ ] = dose if it differs, or a comment. Calls come from the whole dose curve; as a rule, active = well fitted curve in the direction sought with a large enough effect; inconclusive = small, poorly fitted or top-dose-only effect, or another doubt; inactive = no such curve, though single readings can be large; an effect the other way counts as inactive or inconclusive. Potency is the fitted concentration of half-maximal effect.

SMILES	SMN2 splice enh	ELG1 genotox	NPC1 prom act	ELG1 DNA repair	FLuc counter	Rab9 prom act
CC(=O)NC(=S)Nc1ccc2oc(-c3cc(F)c(F)cc3Cl)nc2c1	5µM*	4.6µM*	u	u	-19%	0.5µM*
S=c1[nH]nc(Cc2cccc3ccccc23)n1-c1ccccc1	-27%	-2%	-1%	-4%	5%	-5%
CC(C)(C)c1ccc(-c2noc(CCC(=O)NCC3CCCO3)n2)cc1 (stereo unspecified)	-58%	14%	-15%	u	1.9µM*	-20%
CCCNC(=O)NC(=O)CSc1nnc(-c2c[nH]c3ccccc23)o1	x	-2%	-2%	2%	-3%	-1%
CS(=O)(=O)c1ccc2nc(NC(=O)c3ccc(NS(=O)(=O)c4cccc([N+](=O)[O-])c4)cc3)sc2c1	x	-1%	-3%	1%	11µM*	11%
COc1ccc(-c2cc(C(=O)N3CCCCCC3)c3ccccc3n2)c(OC)c1	x	-16%	-6%	u	-11%	-2%
CCN(CC)c1ccc(/C=N/NC(=O)Cc2cccs2)c(O)c1	-93%	u	-30%	19%	u	-39%
COc1ccc(CCNC(=O)C2CC(c3ccccc3[N+](=O)[O-])=NO2)cc1 (stereo unspecified)	27%	21%	u	u	19µM*	u
COc1ccc(-c2noc(CCC(=O)Nc3cc(Cl)c(OC)cc3OC)n2)cc1	2%	u	0%	1%	8.5µM*	-1%
O=C(N/N=C/c1cc(O)ccc1Br)c1cccnc1	x	u	-35%	u	u	-36%
CSc1ccc(CN2CCN(C(=O)c3ccncc3)CC2)cc1	-51%	-7%	-7%	u	-1%	-11%
CCn1nc(C(=O)Nc2ccc3nc(C)sc3c2)c2ccccc2c1=O	4µM*	2%	5%	u	u	1%
CC(=O)Nc1ccc(C)cc1-c1nc2ccccc2n(CC(=O)Nc2cc(Cl)ccc2C)c1=O	x	x	x	x	-1%	x
Cc1ccc(-c2cc(-c3ccccc3)nc(N(C)N)n2)cc1	x	-3%	-3%	-2%	1%	-5%
Nc1cc(Oc2ccc(F)cc2F)cc([N+](=O)[O-])c1	x	0%	-8%	-5%	6%	-28%
COCCN(Cc1cc2cc(C)ccc2n2nnnc12)C(=S)Nc1ccc(C)cc1	-1%	-2%	-2%	16µM*	-3%	-5%
N/C(=N\OC(=O)c1ccccc1Br)c1ccc([N+](=O)[O-])cc1	x	u	4µM*	u	5.4µM*	3.5µM*
CN(C(=O)c1cc(-c2ccccc2)on1)C1CCCCC1	x	u	1.3µM*	u	8.5µM*	2.8µM*
O=[N+]([O-])c1ccc(/C=C/c2ccc3cccc(O)c3n2)cc1	x	u	u	u	2.4µM*	u
CC(=O)NCCc1nc2cc(NC(=O)Nc3ccccc3)ccc2n1C	x	u	2.2µM*	u	6.7µM*	4µM*
COc1ccccc1N1C(=O)c2ccc(C(=O)Nc3ccc(C(=O)O)cc3)cc2C1=O	x	1%	-3%	12%	27µM*	-3%
O=C(Nc1n[nH]c(C2CCCCC2)n1)C1CCCCC1	0.11µM*	21µM*	11%	u	-12%	15%
CCCCCC[C@@H](O)C/C=C\CCCCCCCC(=O)O	8%	x	x	x	x	x
COc1ccc(-n2nc3cc(N)c(Br)cc3n2)cc1	x	18µM*	u	u	4.8µM*	u
Cc1csc(NC(=O)C2COc3ccccc3O2)n1 (stereo unspecified)	u	0.52µM*	u	u	1.2µM*	0.45µM*
SMILES	SMN2 splice enh	ELG1 genotox	NPC1 prom act	ELG1 DNA repair	FLuc counter	Rab9 prom act
C/C(=N\Nc1ccc(C(=O)O)cc1)c1nc2ccccc2n1C	10µM*	u	0.56µM*	u	11µM*	1.1µM*
COC(=O)[C@@H]1C[C@H]1[C@@H](NC(=O)c1ccc(Br)cc1)c1ccccc1	-38%	x	x	x	x	x
COc1ccc(OC)c(Nc2sc(C(=O)c3ccccc3)c(N)c2S(=O)(=O)c2ccccc2)c1	-10%	x	x	x	1%	x
Cc1cccc(Nc2nc(-c3sc(C)nc3C)cs2)c1	x	u	u	u	19µM*	u
CCN(CC)c1ccc2cc(C(=O)Nc3ccccn3)c(=O)oc2c1	2.8µM*	u	0.32µM*	u	0.54µM*	0.11µM*
CN(C)S(=O)(=O)c1cccc(NC(=O)CSc2nc3ccccc3n2-c2ccccc2)c1	-39%	-6%	-4%	18µM*	0%	2%
O=C(Nc1ccc2c(c1)OCCO2)N1CCN(Cc2ccccc2)CC1	18%	2%	u	u	13µM*	u
NC(=O)c1ccccc1NC(=O)/C=C/c1ccccc1	u	u	u	u	6µM*	1.8µM*
N#Cc1c(NC(=O)c2cc3nc(-c4ccc(Br)cc4)cc(C(F)(F)F)n3n2)sc2c1CCCC2	x	x	x	x	-3%	x
Fc1ccccc1NC(=S)N1CCC(c2ccccc2)C1 (stereo unspecified)	79%	u	u	u	u	u
C=CCc1c(C)nc2cc(-c3ccc(C)cc3)[nH]n2c1=O	x	1.8µM*	1.6µM*	u	3µM*	u
CCOc1ccc2nc(SCC(=O)NCc3ccccc3OC)[nH]c2c1	x	-5%	1%	4%	-1%	1%
O=C(NCc1ccco1)c1ccccc1-c1nc(-c2ccccc2)no1	7%	6%	1%	u	27µM*	0%
CC(C)c1ccc(NC(=S)NCCc2c[nH]c3ccccc23)cc1	12%	0%	0%	-21%	-10%	-9%
Cc1c(/C=N/NC(=O)c2ccc3c(c2)OCO3)cnn1C	-3%	3%	1%	5%	u	2%

Compound activity (PubChem)
